# SENP8 block-1 – blocks human SENP8 cleavage of Nedd8 substrate | recombinant SENP8, Nedd8 substrate fluorescence | inhibition, % at 20 µM | 0.64% of 360,000 active | AID 602440; in the data active means inhibition mostly above about 40%, no sharp cut-off; inactive means mostly below about 27%
# Target sequence (Q96LD8 whole entry, looked up): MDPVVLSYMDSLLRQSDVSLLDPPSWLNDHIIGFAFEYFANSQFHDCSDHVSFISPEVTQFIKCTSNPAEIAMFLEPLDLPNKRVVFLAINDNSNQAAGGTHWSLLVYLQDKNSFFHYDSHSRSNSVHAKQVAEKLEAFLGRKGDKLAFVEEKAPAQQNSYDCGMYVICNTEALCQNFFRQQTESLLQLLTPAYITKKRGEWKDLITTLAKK
# SENP7 block – inhibitors of human SENP7 protease. Q9BQF6. recombinant SENP7, Z-RLRGG-aminoluciferin luminescence, 40 min. inhibition, % at 5 µM. 1.5% of 330,000 active;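 active means inhibition above about 50% at the single test dose, limit read from the data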;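 further: plate controls were DMSO with enzyme for no effect and no enzyme buffer wells for full effect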
# Target sequence (Q9BQF6 706-1050 limits assumed): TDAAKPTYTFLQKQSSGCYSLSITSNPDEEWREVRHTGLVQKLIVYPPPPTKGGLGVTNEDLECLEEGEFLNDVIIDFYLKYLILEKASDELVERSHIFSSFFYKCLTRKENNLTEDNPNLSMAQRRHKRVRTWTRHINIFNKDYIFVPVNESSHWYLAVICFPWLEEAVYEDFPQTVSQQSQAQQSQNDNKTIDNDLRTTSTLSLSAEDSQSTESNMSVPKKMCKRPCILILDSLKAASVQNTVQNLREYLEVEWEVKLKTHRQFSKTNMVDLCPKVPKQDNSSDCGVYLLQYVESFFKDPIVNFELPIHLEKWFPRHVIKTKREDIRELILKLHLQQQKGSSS
# SENP8 block-2 – SENP8 protease inhibition | inhibition, % at 10 µM | Q96LD8 | 1.2% of 330,000 active | purified SENP8, Z-RLRGG-aminoluciferin cleavage, luminescence; in the data active means inhibition above about 50%
# Platelet DG rel – platelet dense granule release activity | 0.22% of 300,000 active | inhibition, %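 (compounds screened at 7.5 µM in platelet-rich plasma)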 | AID 1663 | human platelet-rich plasma, SFLLRN dense granule ATP release, luminescence;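 active means mean replicate score, as percent of positive control, at or above 50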
# SENP6 block – SENP6 protease inhibition | Q9GZR1 | Recombinant SENP6 catalytic domain, aminoluciferin luminescence | inhibition, % at 10 µM | 1.8% of 330,000 active;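 active means inhibition above about 50% at the single tested dose, limit read from the data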;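 further: plate controls were DMSO wells with enzyme for no effect and DMSO wells lacking enzyme for full effect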
# SENP8 confirm – confirmation of human SENP8 protease inhibitors; Recombinant SENP8, Z-RLRGG-aminoluciferin luminescence, 60 min; shares compounds with SENP7 block; 40% of 6,200 active; AID 488912; inhibition, % at 12.5 µM;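 active means mean inhibition across replicates above about 50%, limit read from the data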
# SENP6 confirm – human SENP6 inhibition, confirmed. shares compounds with SENP7 block. recombinant SENP6, Z-RLRGG-aminoluciferin luminescence. inhibition, % at 12.5 µM. 58% of 6,200 active
# SENP7 conf – human SENP7 inhibition, confirmed; shares compounds with SENP7 block; recombinant SENP7, Z-RLRGG-aminoluciferin luminescence, 40 min; inhibition, % at 12.5 µM; 69% of 6,200 active; AID 488917
# Casp3 SENP sel – selectivity test for SENP inhibitors: human caspase-3 inhibition | shares compounds with SENP7 block | purified caspase-3, Z-DEVD-aminoluciferin luminescence, 60 min | inhibition, % at 12.5 µM | 60% of 6,200 active | AID 488918;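 active means mean inhibition above about 50%, limit read from the data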;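 further: plate controls were enzyme with DMSO for no effect and wells without caspase-3 for full effect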
# SENP luc ctr – interferes with luciferase luminescence in SENP counter-screen; shares compounds with SENP7 block; AID 488919; Pre-incubated SENP8/Z-RLRGG-aminoluciferin, luciferase luminescence interference; 39% of 6,200 active; inhibition, % at 12.5 µM;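 active means mean inhibition above about 50% when retested at one dose, limit read from the data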;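 further: plate controls were DMSO wells with completed reaction for no effect and substrate without enzyme for full effect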
# Active calls of the source: *; i = inactive; x = no result shown. Most compounds without a hit are left out; they make up all but 2.4% or so of the library.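 How the source made its calls, unless noted: active means mean inhibition above about 50% in the one-dose retest (limit read from the data); inactive means the rest.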
SMILES,SENP8 block-1,SENP7 block,SENP8 block-2,Platelet DG rel,SENP6 block,SENP8 confirm,SENP6 confirm,SENP7 conf,Casp3 SENP sel,SENP luc ctr
COc1ccc2c(c1)CC/C(=C/c1ccco1)C2=O,-72,-5,83*,14,91*,96*,97*,102*,92*,94*
C(=N\Nc1nc(-c2ccccc2)cs1)/c1ccco1,-18,47,54*,-1,72*,65*,66*,87*,37,58*
Clc1ccc(-c2nnc(N3CCCC3)nn2)cc1,13,-5,2,1,68*,38,41,58*,55*,10
CN1CC=C2C(C#N)=C(N)C(C#N)(C#N)[C@H](c3ccoc3)[C@H]2C1,i,41,27,-33,76*,12,10,2,-2,-7
C=COC(=O)CSc1nc(-c2cccs2)ccc1C#N,-310,7,49,x,57*,-5,70*,28,42,-5
O=C(Nc1ccc2ccccc2n1)c1ccccc1Cl,5,95*,89*,4,88*,94*,94*,102*,94*,33
CCCCn1c(N)c(N(CC(C)C)C(=O)COC(=O)C2(c3ccccc3)CC2)c(=O)[nH]c1=O,5,-5,-7,1,-6,x,x,x,x,x
CC(C)(C)c1ccc(C(=O)C2CCCN(C(=O)c3ccccn3)C2)cc1 (stereo not given),5,102*,2,-10,5,-9,-7,-10,0,4
CCOC(=O)c1nc2sc3c(c2c(=O)n1C(C)C(=O)OCC)CCCC3 (stereo not given),-425,-6,-1,-4,39,x,x,x,x,x
CC(=O)N(C(C)=O)n1c(/C=C/c2ccc([N+](=O)[O-])cc2)nc2ccccc2c1=O,-56,3,-4,3,-15,x,x,x,x,x
Clc1ccc(-c2noc3c2-c2nc(Cc4cccc5ccccc45)sc2CC3)cc1,18,6,-5,-3,7,x,x,x,x,x
CC(C)CNC(=S)NNC(=O)c1csc2ccccc12,5,21,4,-2,7,x,x,x,x,x
CC(=O)N(CCCNC(=O)c1ccccc1)C(=O)c1ccccc1,12,4,-7,-3,-13,x,x,x,x,x
Cc1ccc(Nc2nc3nonc3[nH]c2=O)cc1,10,60*,60*,2,36,75*,66*,84*,74*,71*
O=C(CNC(=O)c1ccccc1)OCC(=O)c1cccs1,1,-1,-5,-3,-12,x,x,x,x,x
Cc1ccc(N2C(=O)c3ccc(N)cc3C2=O)cc1,-104,23,5,1,13,x,x,x,x,x
O=C(O)CSc1nc2ccccc2o1,-1,2,-4,7,-10,x,x,x,x,x
CCN(Cc1nc(-c2cccc(C)c2)no1)C(=O)c1ccc2c(c1)OCO2,11,-12,-9,-3,-2,x,x,x,x,x
O=S(=O)(O)c1cc(O)c2c(O)c(N=Nc3cc(Cl)ccc3O)c(S(=O)(=O)O)cc2c1,30,10,20,16,28,x,x,x,x,x
O=C(c1[nH]c(C(F)(F)F)nc1-c1ccccc1)N1CCN(C/C=C/c2ccccc2)CC1,20,x,x,x,x,x,x,x,x,x
CC(C)Cc1cc(C(=O)Nc2ccc(F)cc2F)no1,23,56*,45,11,64*,-8,47,82*,60*,5
O=C(Nc1ccc2c(c1)OCCO2)c1ccc(Br)o1,20,74*,55*,x,77*,77*,70*,91*,85*,74*
FC(F)Oc1ccc(NC(=S)N2CCc3ccccc32)cc1,6,11,23,0,50*,2,-7,23,8,9
CCCN=Cc1c(CCC)[nH]n(-c2nc3ccccc3s2)c1=O,8,0,3,-5,4,x,x,x,x,x
O=C(N/N=C/c1ccccc1Cl)c1n[nH]c2c1CCCC2,11,98*,86*,22,69*,-10,-2,-2,26,-14
SMILES,SENP8 block-1,SENP7 block,SENP8 block-2,Platelet DG rel,SENP6 block,SENP8 confirm,SENP6 confirm,SENP7 conf,Casp3 SENP sel,SENP luc ctr
Cc1cc(F)ccc1NC(=O)c1cc(S(=O)(=O)N2CCc3ccccc32)cn1C,24,0,12,3,-6,x,x,x,x,x
CCOc1ccc(NC(=O)c2ccccc2O)cc1,5,38,36,14,64*,55*,49,78*,64*,63*
Cn1cc(NC(=O)Nc2ccc(C(F)(F)F)cc2)c(C(F)(F)F)n1,11,48,13,-1,6,x,x,x,x,x
Cc1ccc(NC(=O)C2CCCO2)c(Br)c1 (stereo not given),1,-1,-5,-1,-23,x,x,x,x,x
CC(C)CNC(=S)NNC(=O)c1csc2c1CCCC2,8,50*,11,-2,12,1,2,-4,-2,-2
CNc1ccc(C(=O)c2ccccc2C(=O)O)cc1[N+](=O)[O-],6,-13,1,-2,-8,x,x,x,x,x
O=C(Nc1cc(-c2ccccc2)[nH]n1)c1ccccc1,1,62*,59*,3,80*,68*,62*,88*,63*,71*
Cc1ccc(C(=O)Nc2ccccc2Cl)cc1,1,58*,45,-3,69*,50*,55*,86*,78*,55*
COc1ccc(-c2nc(-c3ccc(C(=O)O)cc3)no2)cc1,12,95*,97*,5,98*,98*,98*,102*,86*,97*
COc1cc(-c2nc3ccccc3s2)ccc1O,-272,89*,94*,1,94*,95*,96*,102*,88*,95*
COc1ccc(S(=O)(=O)NC(C)c2ccc3c(c2)OCCO3)cc1 (stereo not given),4,x,x,x,x,x,x,x,x,x
Cn1ccc(C(=O)Nc2ccc(Br)cc2Br)n1,12,39,38,-6,66*,43,44,65*,54*,20
O=C(/C=C/Nc1ccc(F)cc1F)c1ccc(Br)cc1,-64,67*,0,-3,16,-6,-3,-1,17,3
O=C(CSC1=NNC(c2ccccn2)S1)Nc1cccc(Cl)c1 (stereo not given),25,8,-8,-3,-11,x,x,x,x,x
CN1C(=O)/C(=C/c2ccc(OC(=O)c3ccco3)cc2)SC1=S,20,79*,75*,24,73*,28,21,19,47,45
